The campaign covered roughly 2,400 compounds. About 580 (24%) were called active. A selection follows. Unmarked numbers belong to inactive results.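 How the source made its calls: active means activity change at or above the mean plus 3 SD of buffer wells without dofetilide, per plate; inactive means the rest.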

Potassium voltage-gated channel subfamily KQT member 2 (Rattus norvegicus), sequence (O88943 whole entry, looked up): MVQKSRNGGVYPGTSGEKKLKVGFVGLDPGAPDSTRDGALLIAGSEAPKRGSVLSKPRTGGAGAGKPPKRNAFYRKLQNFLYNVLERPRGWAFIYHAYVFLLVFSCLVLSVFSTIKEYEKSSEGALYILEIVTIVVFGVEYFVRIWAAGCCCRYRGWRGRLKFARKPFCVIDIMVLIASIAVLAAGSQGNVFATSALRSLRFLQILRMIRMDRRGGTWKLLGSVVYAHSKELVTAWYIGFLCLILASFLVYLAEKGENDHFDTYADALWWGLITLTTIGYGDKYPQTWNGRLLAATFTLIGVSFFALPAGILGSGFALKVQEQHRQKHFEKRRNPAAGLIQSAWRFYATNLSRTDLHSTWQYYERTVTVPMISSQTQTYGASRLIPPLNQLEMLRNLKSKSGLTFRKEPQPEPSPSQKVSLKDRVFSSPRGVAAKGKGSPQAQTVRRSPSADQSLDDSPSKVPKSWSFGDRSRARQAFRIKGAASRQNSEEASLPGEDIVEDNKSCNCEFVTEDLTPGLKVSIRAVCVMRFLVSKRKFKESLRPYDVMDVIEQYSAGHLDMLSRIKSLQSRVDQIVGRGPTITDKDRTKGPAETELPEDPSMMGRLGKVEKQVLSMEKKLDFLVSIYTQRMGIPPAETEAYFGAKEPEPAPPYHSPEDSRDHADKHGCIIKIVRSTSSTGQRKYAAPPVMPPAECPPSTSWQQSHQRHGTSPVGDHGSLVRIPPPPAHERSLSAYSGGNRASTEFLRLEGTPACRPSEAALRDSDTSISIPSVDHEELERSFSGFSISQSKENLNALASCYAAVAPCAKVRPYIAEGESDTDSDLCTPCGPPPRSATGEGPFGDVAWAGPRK

The test has as its target Potassium voltage-gated channel subfamily KQT member 2 (Rattus norvegicus) (UniProt O88943). Put plainly: KCNQ2 potentiation in CHO cells – cell-based, FluxOR thallium flux, counter-screen for hERG block protector project, confirmation (AID 1942).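 Further: normalized value minus buffer-control mean plus three SD of buffer wells.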 The conditions noted are these: FluxOR thallium flux fluorescence, at 10 µM, stronger effect = higher value. (The purpose of a counterscreen is to sort out artefacts and off-target activity.)
For the compound `O=C(COC(=O)c1cc(Br)ccc1O)Nc1cccnc1Cl`, the activity change, less the hit threshold was -19.3%.

Turning to `CCOc1cc(C(=O)NC)cc(OCC)c1OCC`, the activity change, less the hit threshold is -15.9%.

`NC(=O)c1ccsc1NC(=O)CS(=O)(=O)c1ccccc1`: the activity change, less the hit threshold is -4.3%.

Regarding `O=C(N/N=C/c1ccccn1)c1sc2ccccc2c1Cl`, the activity change, less the hit threshold is 27.4% (active).

On to `N#Cc1ccc(-c2ccc(OCC(=O)Nc3cccnc3)cc2)cc1`, for which the activity change, less the hit threshold was -9.1%.

As to `COc1ccc(NC(=S)NC(=O)c2ccc(Br)o2)cc1`, the activity change, less the hit threshold is 11.8% (active).

Consider `CCOC(=O)Cc1csc(NC(=S)NC(=O)c2ccccc2Br)n1`, for which the activity change, less the hit threshold is 9.2% (active).

As to `C=CCn1c(=S)[nH]c2scc(-c3ccc(C)o3)c2c1=O`, the activity change, less the hit threshold was 80.3% (active).

Consider `O=C(COC(=O)C1CCC(=O)N1)Nc1cc(Cl)ccc1Cl` (stereo not given), for which the activity change, less the hit threshold is -16.9%.

Regarding `Cc1cc([N+](=O)[O-])c(C)cc1-c1ccc(/C=N/NC(=O)Cn2nnnc2N)o1`, the activity change, less the hit threshold is -10%.

With `Cc1cc(OCC(=O)Nc2cc(S(=O)(=O)N3CCOCC3)ccc2N2CCCC2)ccc1C(C)C`, the activity change, less the hit threshold is -14.1%.

As to `Cc1cccc(C)c1NC(=S)NC(=O)c1ccc(Br)o1`, the activity change, less the hit threshold is 66.5% (active).

`CC(NC(=O)COC(=O)C1CCC1)c1ccccc1` (stereo not given): the activity change, less the hit threshold was -21.4%.

Consider `Cc1ccccc1C(=O)c1cn[nH]c1-c1ccccc1O`, for which the activity change, less the hit threshold was -32.5%.

`C[n+]1ccccc1/C=C/c1c(F)cccc1F`: the activity change, less the hit threshold is -10.9%.

As for `O=C(Nc1ccccc1)O/N=C/c1ccncc1`, the activity change, less the hit threshold is -19.6%.

Regarding `CCOC(=O)c1c(CC(C)C)csc1NC(=O)c1ccccc1C(=O)O`, the activity change, less the hit threshold was -7.7%.

With `CC(C)(C)OC(=O)C(Cl)(C(=O)OC(C)(C)C)c1ccc2nnnn2n1`, the activity change, less the hit threshold was -14.5%.

Take `Cc1cc([N+](=O)[O-])nn1CC(=O)Nc1ccc(Cl)cn1`: the activity change, less the hit threshold was -1.2%.

Take `O=C(NC(=S)N1CCN(c2ccc(Cl)cc2[N+](=O)[O-])CC1)c1cccs1`: the activity change, less the hit threshold was 2.3% (active).

As to `CCc1cccc(C)c1NC(=O)Cc1ccsc1`, the activity change, less the hit threshold is -12.4%.

Consider `Cc1nnc2c(SC(C)C)nc3ccccc3n12`, for which the activity change, less the hit threshold is -19.3%.

Take `Cc1ccc(NC(=S)c2nc3ccccc3s2)cc1`: the activity change, less the hit threshold is -9.6%.

`O=C(Cn1cnc2ccccc21)c1ccccc1`: the activity change, less the hit threshold is -11.5%.

As for `Cc1ccc(C(=O)COC(=O)C2CCC2)cc1`, the activity change, less the hit threshold is 2.2% (active).

`COCCN(C(=O)CSc1nnc(C)n1Cc1ccccc1)c1c(N)n(CC(C)C)c(=O)[nH]c1=O`: the activity change, less the hit threshold was -21.8%.

As for `O=[N+]([O-])c1ccc(-c2ccc(/C=N/n3cnnc3)o2)c(Br)c1`, the activity change, less the hit threshold was -11.4%.

Consider `O=C(Nc1cccn(Cc2c(Cl)cccc2Cl)c1=O)c1ccccc1Cl`, for which the activity change, less the hit threshold is -24.1%.

With `Cc1cc(NC(=O)/C(C#N)=C/c2ccco2)n(-c2ccccc2)n1`, the activity change, less the hit threshold was -20.2%.

In the case of `C/C(=N\NC(=O)c1ccc(NS(=O)(=O)c2cccs2)cc1)c1ccc2c(c1)OCO2`, the activity change, less the hit threshold was -25.3%.

For the compound `CC(C)Cc1nnc(NC(=O)Cc2ccccc2[N+](=O)[O-])s1`, the activity change, less the hit threshold was -18.1%.

Turning to `CC1=NN(C(=O)c2ccc(Cl)cc2)C(O)(c2ccccc2)C1` (stereo not given), the activity change, less the hit threshold was -5.5%.

For the compound `CCOc1ccc(NC(=O)c2ccc(NC(=O)CSc3nc4ccccc4c(=O)[nH]3)cc2)cc1`, the activity change, less the hit threshold is -13.5%.

Regarding `C#CCN1C(=O)S/C(=C\c2ccc(-c3ccc(C(=O)O)cc3C)o2)C1=O`, the activity change, less the hit threshold was -20.3%.

As for `O=S(=O)(Nc1ccc(O)c2ccccc12)c1ccc(F)cc1`, the activity change, less the hit threshold is -19.8%.

On to `O=c1[nH]c(=S)[nH]c2c1C(c1ccc(Br)cc1)c1c([nH]c(=S)[nH]c1=O)O2`, for which the activity change, less the hit threshold is -17.1%.

In the case of `O=C(NC(=S)Nc1nc2ccccc2s1)c1cccs1`, the activity change, less the hit threshold was 7.1% (active).

Take `Cc1ccc(C(C)NC(=O)c2cccs2)cc1C` (stereo not given): the activity change, less the hit threshold was 4% (active).

For `CCCCNC1=CC(=O)C(=O)c2ccccc21`, the activity change, less the hit threshold was -18.9%.

In the case of `COc1ccc(-c2oc3ccccc3c(=O)c2OC(C)=O)cc1`, the activity change, less the hit threshold was 7.3% (active).

In the case of `COc1cccc(-c2nnc(Nc3nc4c(F)cccc4s3)o2)c1`, the activity change, less the hit threshold was 13.2% (active).

As for `CCOC(=O)NC(=S)Nc1ccc(C(C)(C)C)cc1`, the activity change, less the hit threshold is 1% (active).

Turning to `COc1cc(/C=C/C(=O)N[C@@H](Cc2c[nH]c3ccccc23)C(=O)O)ccc1O`, the activity change, less the hit threshold is -15.9%.

On to `COc1cc2c(cc1OC)CN(C(=O)c1sccc1C)CC2`, for which the activity change, less the hit threshold was -20.7%.

Take `COc1cc2c(cc1OC)C(c1ccc([N+](=O)[O-])cc1)N(C(C)=O)CC2` (stereo not given): the activity change, less the hit threshold is -27%.

In the case of `CCc1nccn1S(=O)(=O)c1ccc2ccc(C)cc2c1`, the activity change, less the hit threshold is -8.3%.

Regarding `Cc1nonc1OCCNc1ccc([N+](=O)[O-])cc1`, the activity change, less the hit threshold is -8.5%.

In the case of `O=C(/C=C/c1ccccc1)c1cc(Br)ccc(=O)c1O`, the activity change, less the hit threshold is 15% (active).

As to `c1ccc2c(c1)c1ccccc1n1c(-c3ccc4c(c3)OCO4)nnc21`, the activity change, less the hit threshold was -10%.

For `O=C(CSCc1cnn(-c2ccccc2)c1-n1cccc1)NCc1cccnc1`, the activity change, less the hit threshold is -9%.

In the case of `Cn1c(/N=C/c2c(O)ccc3ccccc23)nc2ccccc21`, the activity change, less the hit threshold is -14.8%.

Consider `Cc1cc(F)c(F)c(C(=O)N2CCOCC2)c1`, for which the activity change, less the hit threshold was -20.6%.

For `O=C(NC(=S)Nc1cccc(Cl)c1N1CCOCC1)c1cccs1`, the activity change, less the hit threshold was -17%.

Turning to `N#CC(=C1SC=CS1)c1nc(-c2ccccc2)cs1`, the activity change, less the hit threshold was -21.5%.

As for `C/C(=N\NC(=O)CSc1nc2ccccc2o1)c1ccc(O)cc1`, the activity change, less the hit threshold was -16.2%.

Consider `O=C(COc1ccc(Cl)cc1Cl)Nc1cccnc1`, for which the activity change, less the hit threshold was -20.4%.

Take `Cc1occc1C(=O)NNC(=S)NC(=O)COc1ccc(Cl)cc1Cl`: the activity change, less the hit threshold was 64.9% (active).

In the case of `Cc1ccc(CNC(=O)C2=CCN(S(=O)(=O)c3ccc(C)cc3)CC2)cc1`, the activity change, less the hit threshold is -15.1%.

As to `COc1ccc(CCNS(=O)(=O)c2csc(C(N)=O)c2)cc1OC`, the activity change, less the hit threshold was -18.8%.

As to `CC(C)(C)SCCNC(=O)CN1C(=O)c2ccccc2S1(=O)=O`, the activity change, less the hit threshold is -13.2%.

With `COc1ccc(C(=O)O)cc1S(=O)(=O)Nc1cccc(C(F)(F)F)c1`, the activity change, less the hit threshold was -13.4%.

Take `CCOC(=O)N1CCN(C(=O)CSc2nnc(-c3ccccc3OC)o2)CC1`: the activity change, less the hit threshold was -10.3%.

With `Cc1ccccc1C(=O)NNC(=O)C(=O)Nc1cccc(Cl)c1C`, the activity change, less the hit threshold is 17.7% (active).

With `CN(C(=O)CCc1ccccc1)c1nnc(-c2ccncc2)s1`, the activity change, less the hit threshold was -20.2%.

As for `Cc1ccc(O)c(C(=O)CC(=O)c2ccc(Cl)cc2)c1`, the activity change, less the hit threshold is -16.6%.

On to `O=C(COC(=O)c1ccc(Br)o1)NC1CCCCC1`, for which the activity change, less the hit threshold is -6%.

With `CC(C)OC(=O)N(C)c1ccc(C(O)(C(F)(F)F)C(F)(F)F)cc1`, the activity change, less the hit threshold is -9.3%.

`O=C1CN(S(=O)(=O)c2ccccc2)CC(=O)N1CCc1ccccc1`: the activity change, less the hit threshold is -18.7%.

Regarding `COc1ccc(C)cc1NC(=O)C(=O)NNC(=O)c1ccco1`, the activity change, less the hit threshold is 73.2% (active).

Turning to `Oc1c(N=NC(=S)Nc2ccccc2F)c2ccccc2n1Cc1ccccc1Cl`, the activity change, less the hit threshold is -10%.

Consider `O=C(NC(=S)NCCC1=CCCCC1)c1ccc(Br)o1`, for which the activity change, less the hit threshold is 3.5% (active).

Turning to `Cc1ccc(C(=O)CC(=O)c2cc(Cl)ccc2O)cc1`, the activity change, less the hit threshold is -19.3%.

With `CCN1C(=O)[C@H]2[C@@H](c3ccc(-c4ccc(OC)cc4)cc3)N[C@@](C)(C(=O)OC)[C@H]2C1=O`, the activity change, less the hit threshold is -17.6%.

Regarding `Cc1onc(C(=O)N2CCC(C(N)=O)CC2)c1-c1ccccc1Cl`, the activity change, less the hit threshold is -22.2%.

With `c1ccc(Cn2ncc3c(N4CCN(C(c5ccccc5)c5ccccc5)CC4)ncnc32)cc1`, the activity change, less the hit threshold was -29.3%.

For `Cc1ccsc1/C=N/NC(=O)CNC(=O)c1ccccc1`, the activity change, less the hit threshold is -13.4%.

Take `O=C(CC1NC(=O)NC1=O)Nc1ccccc1` (stereo not given): the activity change, less the hit threshold is -21.4%.

For `COc1ccc(C(=O)NCc2nnc(SCC(=O)NC3CCCCC3)n2C)cc1`, the activity change, less the hit threshold is -21.9%.

As for `COc1ccc(C(=O)Nc2ccccc2C(=O)O)cc1Cl`, the activity change, less the hit threshold was -8.6%.

On to `CCC1(c2ccc(Cl)cc2)NC(=S)N(c2ccccc2)N1` (stereo not given), for which the activity change, less the hit threshold is 84.8% (active).

`CCCCOC(=O)c1ccc(NC(=S)NC(=O)c2c(Cl)cnn2C)cc1`: the activity change, less the hit threshold was -10%.

`CCn1c(SCC(N)=O)nc2sc3c(c2c1=O)CCCC3`: the activity change, less the hit threshold is 31.2% (active).

`CC(=O)c1c(NC(=O)c2ccccc2)[nH]c(-c2ccccc2)nc1=S`: the activity change, less the hit threshold was 7% (active).

As for `O=S(=O)(Nc1ccc(Cc2ccncc2)cc1)c1ccc(Cl)c(Cl)c1`, the activity change, less the hit threshold is -20.9%.

Take `COc1cccc2cc(-c3nc4ccccc4[nH]3)c(=O)oc12`: the activity change, less the hit threshold is -23.9%.

Turning to `COC(=O)CCn1[nH]c(=O)c2ccccc2c1=O`, the activity change, less the hit threshold was -15.8%.

As for `CC(C)(C)n1nnnc1C(c1cccs1)N1CCN(Cc2ccccc2)CC1` (stereo not given), the activity change, less the hit threshold was -11.7%.

Consider `Cc1cccc(NC(=S)N/N=C2\CC(C)(C)Oc3ccc(O)cc32)c1`, for which the activity change, less the hit threshold is -9.9%.

Regarding `CCOc1ccc(S(=O)(=O)Nc2nc3ccccc3nc2-n2ccc(=NC(=O)c3cccs3)cc2)cc1`, the activity change, less the hit threshold is -21.1%.

For `CCOC(=O)c1[nH]cnc1C(=O)Nc1ccc([N+](=O)[O-])cc1`, the activity change, less the hit threshold was -11.7%.

As for `O=C(CCCOc1ccc(Cl)cc1Cl)Nc1ccccc1C(=O)O`, the activity change, less the hit threshold was -39.2%.

Take `NC(=O)c1cccc(N=Cc2cc(Cl)cc(Cl)c2O)c1`: the activity change, less the hit threshold was 28.8% (active).

`CCCN1C(=O)/C(=C/c2ccc(C)s2)NC1=S`: the activity change, less the hit threshold was 80.4% (active).

Consider `CCc1nnc(NC(=O)CCC(=O)N2CCN(C3CCCCC3)CC2)s1`, for which the activity change, less the hit threshold was -21.4%.

As to `CCOC(=O)CSc1nnc(NC(=O)c2ccc3c(c2)OCO3)s1`, the activity change, less the hit threshold is -23.9%.

Regarding `S=c1[nH]nc(-c2cccs2)n1/N=C/c1c(Cl)cccc1Cl`, the activity change, less the hit threshold is 13.1% (active).

As to `Cc1ccc(NC(=O)C(=O)NNC(=O)c2ccccc2C)cc1Cl`, the activity change, less the hit threshold is 90.3% (active).

Consider `C/C(=N\NC(N)=S)c1ccncc1`, for which the activity change, less the hit threshold was -10.4%.

Regarding `CCOc1cc(Br)c(C(=O)O)cc1OC`, the activity change, less the hit threshold is -13.8%.

Turning to `Nc1ncnc(Oc2cccc3cccnc23)c1[N+](=O)[O-]`, the activity change, less the hit threshold was -25.4%.

These data come from PubChem BioAssay AID1942 (Johns Hopkins Ion Channel Center, 2009).
